Activation data for 92 compounds are collected here from PubChem BioAssay AID504692 (The Scripps Research Institute Molecular Screening Center, 2011).

About 2,000 (0.59%) of roughly 340,000 compounds were called active. No stated cut-off is given here; in the data, active means activation mostly above about 9.5% (no sharp cut-off); inactive means mostly below about 7.6%. What follows is part of a selection rich in actives, with near analogues and random picks from the rest.

Chain of 5-hydroxytryptamine receptor 5A (Homo sapiens) (P47898 whole entry, looked up): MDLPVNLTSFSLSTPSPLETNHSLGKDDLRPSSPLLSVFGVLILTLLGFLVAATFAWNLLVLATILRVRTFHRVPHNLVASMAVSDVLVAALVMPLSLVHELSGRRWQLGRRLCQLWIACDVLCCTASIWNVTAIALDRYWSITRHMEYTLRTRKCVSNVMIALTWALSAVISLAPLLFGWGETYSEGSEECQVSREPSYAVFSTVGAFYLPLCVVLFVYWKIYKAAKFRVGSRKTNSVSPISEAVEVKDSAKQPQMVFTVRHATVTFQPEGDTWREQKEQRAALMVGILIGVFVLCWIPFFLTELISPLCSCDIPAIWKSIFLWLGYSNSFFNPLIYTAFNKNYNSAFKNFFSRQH

This assay has as its target 5-hydroxytryptamine receptor 5A (Homo sapiens) (UniProt P47898). Description: HTR5A agonists in luminescence cell assay, primary screen, counter-screen for OPRM1-OPRD1 heterodimer agonist project, full-deck HTS (AID 504692).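 Further: 0% = cells with vehicle only and 100% = reference agonist.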 Conditions: cell-based, at 9.3 µM, stronger effect = higher value. On the technique in general: The purpose of a counterscreen is to sort out artefacts and off-target activity.
In the case of `Fc1ccccc1OCCSc1nc2ccccc2o1`, the activation is 4.15% (inactive). For `O=C(NCC(c1cccs1)N1CCOCC1)c1cc(-c2ccccn2)nc2ccccc12` (configuration not stated) the value was 1.25% (inactive). For `Cc1ccc2nc(-c3ccncc3)cc(C(=O)Nc3ccncc3)c2c1` the value was 21% (active). For `O=C(Nc1cccc(F)c1)[C@@H]1CCCN1` the value was 0.12% (inactive); for `O=C(COC(=O)c1cc[n+]([O-])cc1)Nc1ccc(Cl)c(C(F)(F)F)c1`, 3.73% (inactive). As for `Cc1ccc(C(=O)Nc2nc3ccc(Cl)cc3s2)o1`, the activation was 5.48% (inactive).

With `O=C1[C@@H]2C(Cc3ccc(O)cc3)NC3(C(=O)Nc4ccc(F)cc43)[C@@H]2C(=O)N1c1ccc(F)cc1` (some centres not stated), the activation is 1.44% (inactive).

With `Cc1c(C(=O)OCC(=O)N(CCC#N)c2ccccc2)oc2c1ccc1ccccc12`, the activation is 53% (active). Then `O=C(CN1C(=O)C2C3C=CC(C3)C2C1=O)NCCc1ccccc1Cl` (configuration not stated), with -1.28% (inactive); and `O=S(=O)(c1cccc(-c2nnc(SC(F)F)n2-c2ccccc2)c1)N1CCCCC1`, with 0.34% (inactive); and `COc1ccccc1CNC(=O)C1CCCN(S(=O)(=O)c2cccc3cccnc23)C1` (configuration not stated), with -3.07% (inactive).

Turning to `COc1cc2c(cc1NC(=O)COC(=O)/C=C/c1ccccc1)oc1ccccc12`, the activation was 1.5% (inactive). `COc1ccc(Cl)cc1NC(=O)C(C)N1CCc2ccccc21` (configuration not stated): the activation is 1.38% (inactive). Then `CCc1nnc(NC(=O)CSCc2cc(=O)n3cc(C)sc3n2)s1`, with -1% (inactive); and `COc1ccc2c(CC(=O)OCC(=O)Nc3ccccc3[N+](=O)[O-])coc2c1`, with -1.41% (inactive); and `CCOC(=O)c1c(-c2ccc(-c3ccccc3)cc2)csc1NC(=O)CCC(=O)O`, with 9.5% (active). For the compound `CC1CCCCN1CCCNc1ccc(C(CC(N)=O)NC(=O)c2ccccc2)cc1[N+](=O)[O-]` (configuration not stated), the activation was -1.92% (inactive).

For the compound `Cn1cc([N+](=O)[O-])c(C(=O)Nc2ccc3c(c2)OCCO3)n1`, the activation was -1.8% (inactive). Then `O=C1CC(Cc2ccc(Cl)cc2)C(=O)N1c1cc(Cl)ccn1` (configuration not stated), with 5.44% (inactive); and `COc1ccc(C(=O)Nc2cccc(NC(=O)c3ccc(OC)cc3OC)n2)c(OC)c1`, with 13.4% (active); and `Cc1nc(S(=O)(=O)c2ccc(Br)cc2)nc2c1CCC2`, with 3.89% (inactive). Turning to `CCc1cc2c(NC3CCCC3)ncnc2s1`, the activation is 0.57% (inactive). For `OCCC1CN(Cc2cccc(OC3CCCC3)c2)CCN1Cc1ccsc1` (configuration not stated) the value was 0.37% (inactive); for `COC(=O)C1=C(O)/C(=C/c2ccc(OCC(=O)Nc3ccccc3)cc2)N=C1C`, -2.15% (inactive); for `CN1c2ccc(C=O)c3c(C=O)ccc(c23)N(C)C1(C)C`, 20.2% (active).

As to `CCOc1ccc(C(=O)Nc2ccc(S(=O)(=O)Nc3cc(C)on3)cc2)cc1`, the activation is 5.44% (inactive). Then `COc1cccc(/C=N/NC(=O)c2[nH]nc3c2CCc2ccccc2-3)c1O`, with 18.3% (active); and `O=C(c1cnc(Cl)c(Cl)c1)N1CCN(S(=O)(=O)c2ccc(F)cc2)CC1`, with -1.02% (inactive); and `Cc1nc2ccccc2c(C(=O)O)c1-c1ccccn1`, with -0.26% (inactive).

As to `CN(c1ccccc1)S(=O)(=O)c1cc(C(=O)OCC(=O)N2CCN(C(=O)c3ccco3)CC2)ccc1Cl`, the activation is 3.06% (inactive).

On to `Cc1c(Cl)c([N+](=O)[O-])nn1Cc1ccc(C(=O)N/N=C\c2cc(Cl)ccc2O)o1`, for which the activation is 13% (active). For `Oc1[nH]c2ccccc2c1N=Nc1c(F)c(F)c(F)c(F)c1F` the value was 4.3% (inactive); for `CN(Cc1ccccc1F)C(=O)C(Cc1ccccc1)NC(=O)c1ccccc1` (configuration not stated), -1.74% (inactive). For `Cc1cc(NC(=O)COc2ccc([N+](=O)[O-])cc2)no1` the value was -2.97% (inactive); for `O=C(CC(Cc1ccccc1)C(=O)O)NCCc1ccc2c(c1)OCO2` (configuration not stated), 0.52% (inactive); for `COc1ccc(Br)cc1S(=O)(=O)N1CCN=C1C`, 2.3% (inactive).

In the case of `Cc1cccc(OCCC(=O)Nc2ccccc2C(N)=O)c1`, the activation was 1.89% (inactive). Then `COc1ccc(CNC(=O)CN(Cc2ccccc2Cl)C(=O)c2csnn2)cc1`, with 0.86% (inactive). For `CSCCC(NS(=O)(=O)/C=C/c1ccccc1)C(=O)N1CCC(C)CC1` (configuration not stated) the value was -0.99% (inactive); for `Cc1ccc(/C=C2\CCn3c2nc2cc(C(=O)O)ccc2c3=O)c(C)c1`, 14.2% (active); for `CCC(C)[C@@H](C(=O)N1CCNCC1)n1cc(CCCCN)nn1` (some centres not stated), -1.58% (inactive). For `CCc1ccc(C(=O)OCC(=O)Nc2cccc(S(=O)(=O)NC3=NCCCCC3)c2)cc1` the value was 7.2% (inactive); for `CCN(CC)CCNC(=O)c1ccc(NC(=O)c2cc(-c3ccncc3)nc3ccccc23)cc1`, 2.22% (inactive).

On to `O=C(c1cccnc1)N(Cc1ccccc1)C(=O)c1cccnc1`, for which the activation was 5.83% (inactive). For `CC(=O)NCCC(=O)Nc1cc(S(=O)(=O)N2CCOCC2)ccc1N1CCOCC1`, the activation is -0.71% (inactive). For `CC(=O)Nc1ccc(S(=O)(=O)NC(C)C(=O)OCC(=O)NC2CCCC2)cc1` (configuration not stated), the activation was 3.96% (inactive).

As for `CCOC(=O)c1c(-c2cccc(C)c2)csc1NC(=O)c1c(-c2ccccc2)noc1C`, the activation is -1.55% (inactive).

Turning to `O=C(c1ccco1)N1CCN(Cc2cccc(C(F)(F)F)c2)CC1`, the activation is 4.8% (inactive). For `COc1ccc(CCNC(=O)C(Sc2ccccn2)c2ccccc2)cc1OC` (configuration not stated) the value was 2.72% (inactive); for `CCn1c(C(C)C)n[nH]c1=S`, 1.98% (inactive); for `CCSc1nc2sc3c(c2c(=O)[nH]1)CC(C)(C)OC3`, 2.29% (inactive).

On to `CCCCOC(=O)NCN1C(=O)C2C3C=CC(C3)C2C1=O` (configuration not stated), for which the activation was 9.49% (active).

`O=C(NCc1ccco1)/C(=C\c1cccc([N+](=O)[O-])c1)NC(=O)c1ccco1`: the activation was 0.85% (inactive). Then `Cc1cc(C)cc(C(=O)N(CCc2ccccc2)C2=CC3CCC(C2)N3C)c1` (configuration not stated), with 7.8% (inactive); and `Cc1ccc(C)c(N2CCN(S(=O)(=O)c3c(C)[nH]c(C)c3C(=O)N3CCCC3)CC2)c1`, with 0.83% (inactive); and `CC(C)CC(=O)N/C(N)=N/c1nc2ccccc2s1`, with 22% (active). Then `Cc1cc(NC(=O)CSc2nccn2-c2ccc([N+](=O)[O-])cc2)no1`, with -1.99% (inactive). For `CCOc1ccccc1NC(=O)CCS(=O)(=O)c1cccc2nsnc12` the value was 6.16% (inactive).

Turning to `Cc1cc(C)c(S(=O)(=O)N(C)CC(=O)NCC2CCCO2)c(C)c1` (configuration not stated), the activation was 8.59% (inactive). For `Cc1cccc(C)c1NC(=O)Nc1ccccc1-n1ccnc1` the value was 2.52% (inactive); for `CCC(C)OC(=O)C(C)Oc1ccc(-c2ccccc2)cc1` (configuration not stated), 3.02% (inactive). With `O=C(NC1CC2CCCC(C1)N2C(=O)N1CCCCC1)C1CCCCC1` (configuration not stated), the activation is 2.7% (inactive). Then `CC1CCN(CC(=O)Nc2nccs2)CC1`, with -1.58% (inactive). For `Cc1cc(C(C)(C)C)oc1C(=O)N(CC(=O)NC1CCCC1)Cc1ccc(Cl)cc1` the value was 2.84% (inactive); for `CC(Cc1ccccc1)C(=O)N(C)Cc1ccccc1` (configuration not stated), 12.5% (active); for `COc1ccccc1CCNC(=O)c1cnccn1`, 2.02% (inactive). Then `COc1ccc(CN2CCCCC2C)cc1OC` (configuration not stated), with -0.45% (inactive); and `CC(=O)c1c(C)[nH]c(C(=O)OCC(=O)Nc2c(C)cccc2C)c1C`, with 17.5% (active). For the compound `COc1ccc(NC(=O)COC(=O)c2ccc(NS(=O)(=O)/C=C/c3ccccc3)cc2)cc1`, the activation was -1.75% (inactive). Consider `Cc1noc(C)c1S(=O)(=O)Nc1cc(C(F)(F)F)ccc1N1CCOCC1`, for which the activation is -0.69% (inactive).

Regarding `O=C(Nc1ccc2c(c1)OCO2)C1CC1(Cl)Cl` (configuration not stated), the activation is 12.7% (inactive). For `COc1ccccc1CNS(=O)(=O)CC12CCC(CC1=O)C2(C)C` (configuration not stated) the value was -5.29% (inactive); for `COc1cc2c(-c3ccc4c(c3)OCO4)c(-c3ccsc3)oc(=O)c2cc1OC`, 15.3% (active). `O=C(Nc1ccc(C(=O)N2CCOCC2)cc1)Nc1cccc(C(F)(F)F)c1`: the activation is 28.4% (active).

Take `COc1ccc(C(=O)NC(C)c2nccs2)cc1OC1CCN(C(C)C)CC1` (configuration not stated): the activation is 0.03% (inactive).

`CCOc1ccc(NC(=O)c2cc(C)nc3ccccc23)cc1`: the activation is 6.43% (inactive). As for `COc1ccc(CCNS(=O)(=O)c2cccc([N+](=O)[O-])c2)cc1`, the activation is 9% (inactive). Regarding `CCc1cc2c(NC(Cc3ccccc3)C(=O)O)ncnc2s1` (configuration not stated), the activation is -3.53% (inactive).

On to `O=C(CC1NCCNC1=O)Nc1ccc(Oc2ccccc2)cc1` (configuration not stated), for which the activation is 1.17% (inactive). For `Cc1cccc(/C=N/NC(=O)CNc2cccc3ccccc23)n1` the value was 2.33% (inactive). For `CN(C)CCCNC(=S)N1CCC(c2nc3ccccc3[nH]2)CC1` the value was 11.5% (active); for `CCOC(=O)C1=C(CC)Nc2ccccc2N=C1N`, 2.67% (inactive); for `Cc1ccc2nc(-c3ccc(NC(=O)c4cccnc4)cc3)oc2c1`, 1.12% (inactive). For `CCc1ccc(NC(=O)CN2C(=O)CSC2=O)cc1` the value was 13.7% (active). Consider `CCNS(=O)(=O)c1ccc(NC(=O)Nc2cccc(C(F)(F)F)c2)cc1`, for which the activation is 12.8% (active). For `COc1ccc(S(=O)(=O)N2CCOC2CNC(=O)C(=O)NCc2ccncc2)cc1OC` (configuration not stated) the value was 1.9% (inactive); for `O=C(NC1(C(F)(F)F)N=C2SCCN2C1=O)c1ccco1` (configuration not stated), 3.99% (inactive); for `CCOC(=O)CSc1nc2ccc(C)cc2n2cnnc12`, -0.67% (inactive). As for `CCCCCc1ccc(-c2ccc(C(=O)O)cc2)nc1`, the activation was 4.14% (inactive). Then `O=C(CCc1nnc(Cc2ccc3c(c2)OCO3)o1)NCCc1ccccc1Cl`, with 10.7% (active); and `CNC(=O)c1c(NC(NC(=O)c2ccco2)C(=O)c2ccc(Cl)cc2)sc2c1CCCC2` (configuration not stated), with -4.03% (inactive); and `Cc1ccc2nc(N(CCN(C)C)C(=O)C3=COCCO3)sc2c1`, with -2.68% (inactive).
